# High-throughput results deposited in PubChem by National Center for Advancing Translational Sciences (NCATS).
# Compounds with a hit are over-represented: about 22% of the library has one in this group of screens.
# Pf growth 48h: inhibits P. falciparum growth in the first generation, 48 h; P. falciparum luciferase growth in erythrocytes, 48 h; 310,000 tested, 5.9% active; AID 504832; Potency, µM (doses to about 28.7 µM), usual class: inhibitors
#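 Cell-based growth assay: transgenic P. falciparum expressing firefly luciferase, cultured in red cells within RPMI 1640 containing 0.5% w/v Albumax, 24 mM bicarbonate and gentamycin. A drop in luciferase activity indicates inhibition.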
# LmPK inhibitor: inhibitors of Leishmania mexicana pyruvate kinase; Q27686; purified LmPK, Kinase-Glo ATP luminescence, 1 h; Potency, µM (highest dose often 57.5 µM), most hits filed as inhibitors; 290,000 tested, 0.37% active
# Target sequence (Q27686 whole entry, looked up): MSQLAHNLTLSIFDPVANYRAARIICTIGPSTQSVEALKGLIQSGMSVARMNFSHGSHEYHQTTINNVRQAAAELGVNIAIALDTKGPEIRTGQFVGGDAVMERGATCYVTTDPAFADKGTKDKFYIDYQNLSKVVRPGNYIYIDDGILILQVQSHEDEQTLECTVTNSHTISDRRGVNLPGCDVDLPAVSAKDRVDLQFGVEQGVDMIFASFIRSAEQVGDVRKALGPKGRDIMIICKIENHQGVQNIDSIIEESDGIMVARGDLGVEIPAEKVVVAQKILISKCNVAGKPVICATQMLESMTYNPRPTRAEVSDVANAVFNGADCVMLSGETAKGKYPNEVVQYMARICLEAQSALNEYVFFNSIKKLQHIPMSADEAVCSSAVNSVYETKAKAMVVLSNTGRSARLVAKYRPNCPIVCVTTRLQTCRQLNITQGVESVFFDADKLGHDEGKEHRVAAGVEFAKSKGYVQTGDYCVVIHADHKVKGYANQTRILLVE
#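 qHTS format; LmPK 0.1 nM; substrates PEP 0.5 mM and ADP 0.1 mM. One-hour room-temperature incubation, then coupled luciferase luminescence; 0.5 nM enzyme wells mark activation.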
# Pf growth 96h: P. falciparum growth inhibition at 96 hours. P. falciparum luciferase reporter growth, 96 h. Potency, µM (highest dose often 28.7 µM), actives largely listed as inhibitors. 320,000 tested, 6.9% active
#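 P. falciparum expressing integrated firefly luciferase, in erythrocytes at 2% hematocrit, 0.05% parasitemia, incubated with compounds 96 h at 37 C, 5% CO2. Growth inhibition read as loss of luminescence; two-generation exposure targets delayed-death apicoplast inhibitors.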
# Shiga inhibitor: inhibitors of Shiga toxin in Vero cells; Vero cells, Shiga toxin protein synthesis inhibition reporter; inhibition, % at 38.7 µM; 290,000 tested, 9.2% active; in the data active = inhibition mostly above about 28%, no sharp cut-off; inactive = mostly below about 43%
# CHX counter: counter-screen hit for Shiga toxin inhibitors, cycloheximide. cell reporter, cycloheximide protein synthesis inhibition counterscreen. max response, %. 300,000 tested, 12% active. AID 2314; in the data active = max response mostly above about 13%, no sharp cut-off; inactive = mostly below about 14%; also: read at 38.3 µM for the half of the compounds with a filed dose
# A number is an active result; – = inactive; ? = inconclusive; · = not tested or not shown; ! = a repeat was not active; [ ] = dose if it differs, or a comment. Unless noted, calls follow the shape of the dose curve; as a rule, active = well fitted inhibition curve with a large enough effect; inconclusive = small, poorly fitted or top-dose-only effect, or another doubt; inactive = no such curve, though single readings can be large or run the other way.
SMILES,Pf growth 48h,LmPK inhibitor,Pf growth 96h,Shiga inhibitor,CHX counter
CCCCC[n+]1ccn(C2=C([O-])c3ccccc3C(=O)/C2=N\S(=O)(=O)c2ccc(Br)cc2)c1,1.9µM,–,?,–,–
O=C(N=C1SC2CS(=O)(=O)CC2N1c1ccccc1C(F)(F)F)C1CCCO1 (stereo not drawn),–,–,–,–,–
CN(CC(=O)Nc1ccc(S(=O)(=O)N2CCCC2)cc1)Cc1cccc(Cl)c1Cl,–,–,9.28µM,–,–
CCOc1cccc2cc(C(=O)NCc3cccnc3)c(=O)oc12,–,–,2.3µM,–,–
O=C(NC(=S)Nc1ccc(CN2CCCCC2)cc1)c1cc2ccccc2o1,?,–,–,–,14
CN(C)C(=O)Oc1ccc(Cl)c2ccccc12,–,–,·,–,–
CC(=O)NC(Cc1ccc(N(CCCl)CCCl)cc1)C(=O)NC(C(=O)O)C(C)C (stereo not drawn),–,–,–,–,–
CC1Cc2ccccc2N1CC(=O)Nc1cccc(S(N)(=O)=O)c1 (stereo not drawn),–,–,–,–,–
O=C(N/N=C/c1ccc(Br)o1)c1cccnc1,–,–,–,–,–
CC(C)(C)c1cc(C2=CSC3=NCCN23)cc(C(C)(C)C)c1O,?,–,4.7µM,·,–
COc1ccccc1C(=O)NC(=O)COC(=O)CNC(=O)c1ccc(Cl)c([N+](=O)[O-])c1,–,·,–,·,·
N[C@@H](CSCCCO)C(=O)O,–,·,–,·,·
CCN(CC)S(=O)(=O)c1ccc(N2CCOCC2)c(NC(=O)CC(C)(C)C)c1,?,–,?,–,–
Cc1ccc(C2CC(c3cccs3)=NN2C(=O)CSc2nc(=O)n3ccc(C)cc3n2)cc1 (stereo not drawn),8.28µM,·,?,·,·
Cc1ccc(CNc2ccc(N3CCOCC3)cc2)s1,–,–,–,93,48
O=C(CC1C(=O)NCCN1CC1CCCCC1)NCc1cc(F)ccc1F (stereo not drawn),–,–,–,–,–
CCc1nn2c(=O)cc(COC(=O)c3cc(Cl)c(OC)c(OC)c3)nc2s1,12µM,·,?,·,·
NC(=O)[C@@H]1CCCN1,·,·,·,–,–
CC(C)NC(=O)CCN1C(=O)c2ccccc2Sc2ncccc21,–,–,6.57µM,–,–
Nn1cnc2scc(-c3cccs3)c2c1=O,–,–,–,–,–
CCc1ccc(NC(=O)COc2cccc(-n3cnnn3)c2)cc1,–,–,–,–,–
N/C(=N\N=C\c1ccc(Br)o1)c1nonc1N,–,–,–,82,47
CNC(=O)c1nc(C)c(C2(C)CC(c3cccc([N+](=O)[O-])c3)=NO2)s1 (stereo not drawn),–,–,–,–,–
Nc1ncc(Br)cc1S(=O)(=O)NCCC(=O)NCCc1ccccc1,–,–,–,–,27
COC(=O)c1cn(-c2ccc(Cl)cc2)c(=O)c2ccccc12,2.9µM,–,·,–,–
SMILES,Pf growth 48h,LmPK inhibitor,Pf growth 96h,Shiga inhibitor,CHX counter
COc1ccc(CC(=O)n2nc(-c3ccc(Cl)cc3)nc2NCc2ccco2)cc1,–,–,–,–,22.5
CCc1ccc(-c2nn(Cc3ccccc3)cc2/C=C/C(=O)O)cc1,–,–,·,–,–
O=C(Oc1ccc2ccccc2c1Cl)N1CCCCCC1,–,–,3.3µM,71,66
CC(C)CN(C(=O)COC(=O)c1cccc2ccccc12)c1c(N)n(Cc2ccccc2)c(=O)[nH]c1=O,?,·,–,·,·
CC1=CC(C)(C)N2C(=O)C(=Nc3ccc(O)cc3)c3cccc1c32,?,–,?,46.1,–
Cc1nnc(N/N=C/c2ccc(Br)cc2)n1N,–,–,14.7µM,·,10.0
CCOc1cc(C(=O)N/N=C\c2cn(CC)nc2C)cc(OCC)c1OCC,–,–,?,–,–
COCCC(=O)N1CCC(Oc2ccc(C(=O)NCCn3cccn3)cc2)CC1,–,–,?,–,–
CCN(CC1CCCO1)C(=O)CCc1nnc(CCc2ccc(OC)cc2)o1 (stereo not drawn),–,–,–,48,25
Cc1cccc(OCC(=O)Nc2ccc(NC(=O)c3ccco3)cc2)c1,–,–,–,–,–
CCN1CCN(c2ccc(S(=O)(=O)N3CCCCC3)cc2NC(=O)/C=C/c2ccc([N+](=O)[O-])cc2)CC1,2.1µM,·,1.9µM,·,·
COc1ccccc1/C=N/NC(=Nc1ccc(C)cc1)c1nc2ccccc2s1,–,–,–,183.9,52.8
COc1ccc(N=Nc2cc(C)c(O)c(CN3CCCCC3)c2)cc1,0.26µM,–,0.26µM,–,–
O=[N+]([O-])c1ccc(SCc2ccncc2)nc1,–,–,–,–,–
COc1ccc(/C=C/C(=O)N(C)c2ccccc2C(=O)O)cc1,–,–,–,–,–
Cc1cccc(-c2nnc(SCc3cc(=O)[nH]c4ccccc34)n2C)c1,13µM,–,?,–,–
COc1cccc(-c2cc(CC3(O)CCN(CCCc4ccccc4)CC3)on2)c1,12µM,–,?,–,–
COc1ccc(N(CC(=O)Nc2cc(C)cc(C)c2)S(=O)(=O)c2ccccc2[N+](=O)[O-])c(OC)c1,?,–,8.3µM,–,–
COC(=O)c1ccc(OCCOc2ccccc2C)cc1,–,–,1.3µM,–,12
CC(C)CCC[C@@H](C)[C@H]1CC[C@H]2[C@@H]3CC=C4C[C@@H](O)CC[C@]4(C)[C@H]3CC[C@]12C,–,·,–,–,–
N#Cc1nc(-c2ccc(F)cc2)oc1NCc1cccc2c1OCO2,–,–,–,–,33.6
O=C(NC(=O)c1c(F)cccc1F)O/N=C1\CCCc2occc21,2.33µM,–,–,–,–
N/C(=N\OC(=O)CC1CCCCC1)c1ccc(Cl)cc1,–,–,–,73,30
Cc1cc(C(=O)CSc2nc3ccccc3n2CCC#N)c(C)n1Cc1cccs1,?,–,–,55,46
COc1cccc(NC(=O)CN(C)C(=O)CCCc2nc3ccccc3s2)c1,–,·,?,·,·
SMILES,Pf growth 48h,LmPK inhibitor,Pf growth 96h,Shiga inhibitor,CHX counter
O=C(Nc1ncnc2c1ncn2[C@@H]1O[C@@H]2COP(=O)(O)O[C@H]2[C@H]1O)c1ccccc1,·,·,·,–,–
CN(C)c1ccc2nc3ccc(=[N+](C)C)cc-3sc2c1,0.0067µM,–,0.0067µM!,88,64!
CC(C)c1nnc(NC(=O)c2sc3ccccc3c2Cl)s1,–,–,–,67,29
CCOC(=O)CN(C(=O)CSc1nnc(-c2cccc(OC)c2)o1)c1ccc(F)cc1,?,–,?,–,14.7
Cc1c(OC(C)C(=O)NCC(O)c2ccccc2)ccc2c3c(c(=O)oc12)CCCC3 (stereo not drawn),8.28µM,–,4.15µM,–,–
CC(C)(C)OC(=O)NCCCC[C@H](NC(=O)c1[nH]cnc1C(=O)N[C@@H](Cc1ccccc1)C(=O)OC(C)(C)C)C(=O)OC(C)(C)C,2.9µM,–,3.7µM,–,–
COc1ccc(NC(=O)CN(C)CC(=O)Nc2cccc(S(=O)(=O)N(C)c3ccccc3)c2)cc1,?,–,?,–,–
CCOP(=O)(c1ccccc1)c1nc(-c2ccc(F)cc2)oc1N1CCCCC1 (stereo not drawn),9.3µM,–,–[5.75 µM],–,–
CC1CCc2ccccc2N1CC(=O)Nc1cccc(S(=O)(=O)N2CCCC2)c1 (stereo not drawn),11.7µM,·,?,·,·
Cc1ccc(C)c(N2N=C(C(=O)N(CC(C)C)c3c(N)n(Cc4ccccc4)c(=O)[nH]c3=O)CCC2=O)c1,13µM,–,7.4µM,–,–
O=C(CC(c1ccccc1)c1ccccc1)Nc1ncn[nH]1,–,–,–,–,–
Fc1ccc2c(c1)C(c1ccncc1)=NNC(c1ccc(Cl)cc1)=N2,?,–,?,–,–
COc1ccc(-c2nn(-c3ccccc3)cc2/C=N/N2C(=O)CSC2=S)cc1,·,–,–,–,29
